This is part of a sample that, as a whole, favours compounds with a hit. Of some 83,000 tested, about 20% had one in any assay.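 Method: cells in 96-well plates; compound added at one concentration; 48 h incubation; percent growth measured; values under 10 scored active.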 Activity calls are given as the source filed them.
Assays:
Assay in all cases: NCI-60 one-dose screen, 48 h (100 = growth as untreated, 0 = no growth, -100 = all killed)
Settings in all cases: 10 µM unless noted
[1] = test system: NCI-H23 lung
[2] = test system: NCI-H226 lung
[3] = test system: NCI-H322M lung
[4] = test system: HOP-62 NSCLC
[5] = test system: NCI-H460 lung
[6] = test system: HOP-92 NSCLC
[7] = test system: NCI-H522 lung
[8] = test system: A549/ATCC NSCLC
[9] = test system: 786-0 renal
[10] = test system: COLO 205 colon

Measured: growth

Cc1cc(C)c(C=O)c(C)c1
inactive: [1] 101% | [2] 95.2% | [3] 106% | [4] 72.4% | [5] 106% | [6] 86.4% | [7] 82.7% | [8] 72.1% | [9] 96.2% | [10] 107%

CC1(C)CC[C@]2(C(=O)NCC#CCN3CCOCC3)CC[C@]3(C)C(=CC[C@@H]4[C@@]5(C)Cc6c([nH]c7ccccc67)C(C)(C)[C@@H]5CC[C@]43C)[C@@H]2C1
inactive: [1] 95.9% | [2] 95.1% | [3] 96.1% | [4] 98.1% | [5] 90.1% | [6] 79.8% | [7] 85.2% | [8] 72% | [9] 92.7% | [10] 30.5%

C[C@H]1[C@H](C)CC[C@]2(CO)CC[C@]3(C)C(=CC[C@@H]4[C@@]5(C)CCCNC(C)(C)[C@@H]5CC[C@]43C)[C@H]12
inactive: [1] 36.1% | [8] 12%
active: [2] -99% | [3] -17.9% | [4] -23.1% | [5] -83.3% | [6] -5.92% | [7] -77.8% | [9] -81% | [10] -78.3%

COc1ccc(C(=O)/C=C/c2c(OC)cc(OC)cc2OC)c(OC)c1
inactive: [1] 26.1% | [2] 69.5% | [3] 56.2% | [4] 40.4% | [6] 31.5% | [8] 31.6% | [9] 26.2%
active: [5] 8.76% | [7] -6.76% | [10] 8.18%

COc1ccc(/C=N/NC(=O)c2cccc3cc[nH]c23)cc1O
active: [5] 7.44%
inactive: [1] 55.7% | [2] 90.4% | [3] 49.8% | [4] 36.3% | [6] 57.2% | [7] 54.8% | [8] 50.5% | [9] 30.9% | [10] 55.7%

COc1ccc(Nc2nc(N)nc3c2CCc2occc2-3)cc1
inactive: [1] 92.4% | [2] 97.1% | [3] 95.3% | [4] 98.4% | [5] 108% | [6] 99.6% | [7] 76.9% | [8] 103% | [9] 95.5% | [10] 116%

Cc1ccc(-c2c(Br)c(OC(=O)CO[C@@H]3C[C@H](C)CC[C@H]3C(C)C)c(-c3ccc(C)cc3C)c(Br)c2OC(=O)CO[C@H]2C[C@@H](C)CC[C@@H]2C(C)C)c(C)c1
inactive: [1] 98.6% | [2] 56.2% | [3] 103% | [4] 94.5% | [5] 105% | [6] 93.6% | [7] 79.4% | [8] 88.9% | [9] 96.8% | [10] 95.3%

Cc1ccc(Nc2cc(=S)nc(N)[nH]2)cc1C
inactive: [1] 90.8% | [2] 97.1% | [3] 98.1% | [4] 89.3% | [5] 103% | [6] 75.7% | [7] 91.1% | [8] 99.9% | [9] 98.9% | [10] 112%

COc1ccc(/C=C/C(=O)c2ccc(Nc3ncnc4ccccc34)cc2)cc1OC
inactive: [1] 73.3% | [2] 104% | [3] 92.4% | [4] 92.8% | [5] 83.8% | [6] 74% | [7] 92.7% | [8] 68.3% | [9] 79.2% | [10] 109%

FC(F)(F)c1cccc(Nc2ccccc2)c1
inactive: [1] 94.2% | [2] 97.6% | [3] 109% | [4] 105% | [5] 104% | [6] 101% | [7] 98.6% | [8] 97.3% | [9] 101% | [10] 105%

Cc1[nH]n(C(=O)c2ccncc2)c(=O)c1N=Nc1ccc(F)c(Cl)c1
inactive: [1] 92.1% | [2] 91.9% | [3] 110% | [4] 95.8% | [5] 109% | [6] 89.7% | [7] 103% | [8] 107% | [9] 92.9% | [10] 126%

COc1ccc(-c2nc(N/N=C/c3cccc(O)c3)nc(N3CCOCC3)c2C#N)cc1
inactive: [1] 99.5% | [2] 98.1% | [3] 95% | [4] 90.7% | [5] 83.8% | [6] 47.7% | [7] 79.1% | [8] 81.7% | [9] 44.1% | [10] 74.1%

N#Cc1c(NC(=O)c2cccc(Br)c2)sc2c1CCCC2
inactive: [1] 91% | [2] 89.8% | [3] 79.1% | [4] 83.3% | [5] 75.3% | [6] 86.2% | [7] 75.9% | [8] 75.2% | [9] 82.6% | [10] 94.2%

CC(=O)CCSc1ccc(OC(C)=O)cc1
inactive: [1] 100% | [2] 101% | [3] 103% | [4] 98% | [5] 106% | [6] 79.8% | [7] 82.3% | [8] 88.3% | [9] 100% | [10] 116%
